Assay outcomes from PubChem BioAssay.
Rows were chosen to be rich in hits. Some 3.1% of all compounds tested hit in one or more screens of this group.
TexasRed fluor = Texas Red fluorescence interference in TRb-SRC2 counter-screen | TRb/SRC2 Texas Red total fluorescence interference | 280,000 tested, 0.29% active | AID 1479 | Potency, µM (highest dose often 106 µM), without a hit: at the highest dose fluorescence change, negative = quenching; active = well fitted curve in either direction with a large enough effect; inconclusive = small, poorly fitted or top-dose-only effect
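Flags fluorescent or light-absorbing compounds by total fluorescence, S + 2P, at 555 nm excitation and 632 nm emission. Mixture: 20 nM Texas Red SRC2 peptide, 0.6 uM human TRb LBD, 1 uM T3, 5% DMSO; compound exposure 5 h at ambient temperature.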
Tau FP inhib = tau fibrillization inhibition (FP) | K18 P301L tau heparin fibrillization, Alexa594 FP, 6 h | Potency, µM (series often up to 57.7 µM), inactives show at the highest dose activity, negative = inhibition, hits mostly inhibitors | 280,000 tested, 0.39% active | AID 1468; note: nearly all actives have a fitted effect of over 55% in size
Target sequence (P10636 561-689 P618L limits assumed): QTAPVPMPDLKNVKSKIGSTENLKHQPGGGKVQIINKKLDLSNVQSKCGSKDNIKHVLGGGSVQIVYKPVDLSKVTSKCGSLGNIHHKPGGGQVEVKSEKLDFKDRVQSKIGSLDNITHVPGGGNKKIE
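Quantitative HTS format: compounds meet 15 uM recombinant K18 P301L tau and Alexa 594-tau tracer in 100 mM sodium acetate pH 7; 20 uM heparin triggers fibrillization at 37 C over 6 hr; FP gives the signal.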
Tau ThT inhib = tau fibrillization inhibition (ThT binding) | P10636 | 270,000 tested, 2.1% active | Potency, µM (top dose mostly 57.4 µM), inactives show top-dose activity, negative = inhibition, usual class: inhibitors | recombinant tau K18 P301L, heparin-induced fibrillization, ThT fluorescence; note: nearly all actives have a fitted effect of over 55% in size
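Tau K18 P301L fragment (15 uM unlabeled plus 0.24 uM Alexa 594-labeled) in 100 mM sodium acetate pH 7 with compound, fibrillization induced by 20 uM heparin for 6 hr at 37 C. Thioflavin T (30 uM) added, fluorescence read after 1 hr (ex 450, em 510 nm).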
TRb SRC2 PPI = disrupts binding of human TR beta to SRC2 | TRbeta-SRC2 peptide binding, fluorescence polarization; receptor liganded with 1 µM T3 | 280,000 tested, 0.065% active | Potency, µM (titrated, usually from 106 µM), for the others: top-dose activity change, negative = inhibition, actives largely listed as inhibitors | P10828;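 note: plate controls were bound peptide for no effect and peptide without receptor for full effect; nearly all actives have a fitted effect of over 50% in size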
Target sequence (P10828 whole entry, looked up): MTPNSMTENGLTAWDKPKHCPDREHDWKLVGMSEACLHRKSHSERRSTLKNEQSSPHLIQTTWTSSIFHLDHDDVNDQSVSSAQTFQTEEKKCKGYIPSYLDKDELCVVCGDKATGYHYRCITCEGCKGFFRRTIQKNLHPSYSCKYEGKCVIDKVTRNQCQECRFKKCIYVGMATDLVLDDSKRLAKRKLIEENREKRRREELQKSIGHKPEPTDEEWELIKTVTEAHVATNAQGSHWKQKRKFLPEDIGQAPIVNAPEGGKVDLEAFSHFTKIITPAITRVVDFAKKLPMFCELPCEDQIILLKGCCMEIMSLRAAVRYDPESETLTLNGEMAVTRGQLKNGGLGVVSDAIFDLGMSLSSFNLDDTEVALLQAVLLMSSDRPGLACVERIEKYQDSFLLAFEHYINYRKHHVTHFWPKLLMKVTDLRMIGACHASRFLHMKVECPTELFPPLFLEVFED
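Fluorescence polarization of 20 nM Texas Red SRC2 peptide (20-aa NR interaction domain) bound to 0.6 uM human TRb ligand-binding domain, with 1 uM T3, after 5 hr at ambient temperature; inhibition seen as decreased polarization.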
Tau fluor cs = counter-screen for tau fibril formation inhibitors. tau K18 P301L Alexa594 fluorescence, heparin fibrillization. Potency, µM (doses to about 57.7 µM), for inactives: at the top dose activity change, negative = decrease. 280,000 tested, 0.93% active. AID 1463; note: nearly all actives have a fitted effect of over 55% in size
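Human tau K18 P301L (15 uM unlabeled, 0.24 uM Alexa 594-labeled) in 100 mM sodium acetate pH 7 with 20 uM heparin, 6 hr at 37 C. ThT 30 uM added, 1 hr ambient; Alexa 594 FP and total fluorescence read at 555/632 nm.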
Starred values were filed as active, the others as inactive; u = inconclusive; x = not tested or not shown; ! = a repeat was not active; [ ] = another dose, or the depositor's remark. Unless noted, calls come from the whole dose curve; as a rule, active = well fitted curve in the direction sought with a large enough effect; inconclusive = small, poorly fitted or top-dose-only effect, or another doubt; inactive = no such curve, though single readings can be large; an effect the other way counts as inactive or inconclusive. Unless noted, % is set by controls: 0 for no effect and ±100 for the full control effect; potency is the fitted concentration of half-maximal effect.

SMILES | TexasRed fluor | Tau FP inhib | Tau ThT inhib | TRb SRC2 PPI | Tau fluor cs
COCCN1C(=O)/C(=C/c2ccc(N3CCCC3)cc2C)SC1=S | 7%[53 µM] | u | 7.1µM* | 3%[53 µM] | -13%
O=C(C1CCCN(S(=O)(=O)c2cccs2)C1)N1CCN(c2ccccc2F)CC1 (stereo not given) | -2% | -1% | -16% | 0% | -23%
O=C1C(SCCO)=C(SCCO)C(=O)c2ccccc21 | 14µM*![quencher] | 2.5µM* | 14µM* | u | 2µM*[quencher]
CCCN1CCc2c(sc(NC(=S)NC(=O)c3ccccc3)c2C#N)C1 | -4% | 2% | 16µM* | -2% | u
CCCCCCCCCCCCCCCCCC#N | 4%[201 µM] | x | x | -2%[201 µM] | x
Cc1cc(C)cc(NC(=O)c2ccc3oc(=O)c(S(=O)(=O)c4ccc(F)cc4)cc3c2)c1 | -4% | -4% | 11% | 0% | 9%
O=C(/C=C/c1ccccc1)NC(=S)NNC(=O)c1ccco1 | -4% | 1% | u | -14% | -13%
COc1ccc(-c2nn(-c3ccccc3)cc2C(=O)Nc2nccs2)cc1 | -3% | 28µM* | 2% | -3% | u
COc1ccc(-c2nnc3n2N=C(c2ccccc2OC)CS3)c(OC)c1 | -1% | x | x | 1% | x
COc1cc(NC(=O)CSc2nc(-c3ccc(C(C)C)cc3)no2)cc(OC)c1 | -1% | u | -4% | -4% | -22%
CCN(CCO)c1nc(SC)nc2c1sc1nc(-c3ccco3)c3c(c12)CCC3 | -7% | u | 25µM* | -3% | u
O=C(N/N=C/c1cccc([N+](=O)[O-])c1O)c1cccs1 | -4% | 15% | 5µM* | 7% | -12%
C=C1c2cc(C)ccc2NC(=O)N1c1ccccc1 | -3% | -5% | -7% | 1% | -8%
Cc1ccc(N2C(=O)[C@@H]3[C@H](C2=O)C2c4ccccc4C=NN2[C@@H]3C(=O)c2ccc(Cl)cc2)cc1 (stereo not given in full) | -3% | -6% | -3% | -1% | 1%
O=S(=O)(Nc1cc(O)cc2cccnc12)c1ccc(Br)s1 | -5% | x | x | -20% | x
COc1ccc(-c2c(-c3ccc(OCC(=O)NN)cc3O)n[nH]c2C(F)(F)F)cc1 | 1% | u | u | -4% | 22µM*[quencher]
O=C(Cc1ccc(F)cc1)NCCc1csc2nc(-c3ccccc3F)nn12 | -3% | -3% | 11% | -1% | -2%
COc1ccc(NC(=O)Nc2cc(C)ccc2OC)cc1 | 0% | 9% | u | 6% | u
CCOC(=O)c1sc(NC(=O)c2cccs2)cc1C | -5% | -8% | -11% | 2% | -27%
COC(=O)CN(CCc1ccccc1)S(=O)(=O)c1ccc(OC)c(OC)c1 | 1% | -1% | 1% | -5% | -7%
O=C(O)CCCN1C(=O)/C(=C\c2ccco2)SC1=S | -7% | u | 22µM* | -6% | -29%
O=C(CSc1ccccc1)Nc1nnc(COc2ccc(Cl)cc2)s1 | -5% | u | 28µM* | -8% | u
O=c1oc(-c2ccc([N+](=O)[O-])cc2)nc2ccc(O)cc12 | -6% | -6% | 13µM* | 2% | u
Cc1ccc(C2Nc3ccccc3-n3c(-c4ccccc4)c4c(=O)n(C)c(=O)n(C)c4c32)o1 (stereo not given) | -1% | u | 1% | 0% | -5%
Cc1ccc(NC(=O)CN(C)S(=O)(=O)c2ccc3[nH]c4c(c3c2)CCCC4)c(Cl)c1 | -3% | 6% | -4% | -1% | u
SMILES | TexasRed fluor | Tau FP inhib | Tau ThT inhib | TRb SRC2 PPI | Tau fluor cs
COc1c(C=O)c(O)cc2c1C(=O)c1ccccc1C2=O | u | u | 7.9µM* | 1% | u
O=C1C2CC=CCC2C(=O)N1c1ccc(N2CCN(c3ccccn3)CC2)c([N+](=O)[O-])c1 (stereo not given) | -1% | 3% | 14µM* | -2% | -28%
COCCNC(=O)CN(C(=O)CCC(=O)Nc1ccccn1)c1ccc(F)cc1 | -1% | 5% | -3% | -4% | 0%
C(=N\Nc1nc(-c2ccccc2)cs1)/c1cccnc1 | -4% | 12% | 16µM* | 2% | 16µM*[quencher]
COc1cc(NC(=O)Nc2cccc(-c3noc(C)n3)c2)cc(OC)c1OC | -3% | 17% | u | 2% | 13µM*[quencher]
COc1ccc(/C=C/C(=O)c2ccc[nH]2)c(OC)c1OC | -5% | 4% | -18% | 6% | -7%
O=S(=O)(O)c1ccc(N=Nc2c(O)ccc3cc(S(=O)(=O)O)ccc23)cc1 | u | x | x | 17%[201 µM] | x
COc1ccc(-c2csc(/C(C#N)=C(\O)CSc3nccn3C)n2)cc1OC | -7% | -3% | 18µM* | 23% | u
COc1ccccc1C1CCN(C(=O)c2cccs2)CC1 | -1% | -2% | -18% | -2% | -14%
COc1ccc(NC(=S)NC(NC(=O)CCl)C(Cl)(Cl)Cl)c([N+](=O)[O-])c1 (stereo not given) | -4% | -11% | 16µM* | -5% | u
COc1ccc(NC(=O)c2ccc3c(=O)n4nc(Nc5cc(C)ccc5C)sc4nc3c2)cc1 | 0% | 10% | u | 2% | -18%
Cc1cc(C(=O)N/N=C/c2cc(Cl)cc([N+](=O)[O-])c2O)c2ccccc2n1 | 2% | 14% | 7.1µM* | 9% | u
CC1(C)CC(=O)C2=C(C1)N=C1c3ccccc3C(=O)C1C2c1ccc(Cl)cc1 (stereo not given) | -3% | 10% | u | -1% | u
O=C1C=C(N2CCN(C3=CC(=O)CCC3)CC2)CCC1 | 0% | u | 25µM* | -4% | -26%
COc1cccc(OCc2cc(/C=N/Nc3ccc(C(=O)O)cc3)ccc2OC)c1 | -6% | 4% | u | 5% | 11µM*[quencher]
Cc1cccc(Cn2c(CNS(=O)(=O)c3ccc4c(c3)CCCC4)nc3cccnc32)c1 | -3% | 5% | -11% | -4% | -14%
CCc1cc[n+](C2=C([O-])c3ccccc3C(=O)/C2=N\S(=O)(=O)c2cccs2)cc1 | -8% | u | 13µM* | 3% | u
O=C1CCCCCCC1Sc1ccccc1[N+](=O)[O-] (stereo not given) | -1% | u | 32µM* | -1% | -23%
COc1cc(/C=C2\SC(=N)N(c3ccc(F)cc3)C2=O)ccc1O | -6% | u | u | -6% | u
COC(=O)N1CC=CC1(C)C(=O)NCC1CC1 (stereo not given) | -1% | -2% | -18% | 6% | -13%
O=C(COc1ccc([N+](=O)[O-])cc1)NCCc1nc2ccccc2[nH]1 | -1% | 0% | -8% | 4% | -6%
CCOC(=O)c1ccc(NC(=O)c2c(NCc3cccs3)sc3c2CCCCC3)cc1 | u | u | 22µM* | -14% | -26%
